# Test results published in the supplement of paper PMC13380429.
# A number with no mark means an inactive call.
# Tested on: Vero E6 infected with SARS-CoV-2
# Assay: SARS-CoV-2 infection rate relative to infected DMSO; higher = more infection, active = 60 or less
# Conditions: 24 h
row,Structure (SMILES),SARS-CoV-2 infection rate [%]
1,COC1(C2=NCCN2)COc2ccccc2O1 (centres undefined) (10 µM),92.5
2,CN1C[C@H](CNC(=O)OCc2ccccc2)C[C@@H]2c3cccc4c3c(cn4C)C[C@H]21 [metergoline] (10 µM),97.5
3,CC(C)(C)NCC(O)COc1cccc2[nH]c(C#N)cc12 (centres undefined) [cyanopindolol] (10 µM),107
4,Cc1nc(N)sc1-c1ccnc(Nc2ccc(N3CCOCC3)cc2)n1 (0.833333 µM),93
5,O=S(=O)(Cc1ccccc1)Nc1ccc(-c2ccc3c(cnn3-c3ccc(F)cc3)c2)c(C(F)(F)F)c1 (10 µM),91.5
6,C[C@@H](CN1CCC(n2c(=O)[nH]c3cc(Cl)ccc32)CC1)NC(=O)c1ccc2ccccc2c1 (10 µM),87
7,COc1cc(N2CCN(C(C)=O)CC2)ccc1Nc1ncc(Cl)c(Nc2ccc(N3CCN(C(C)=O)CC3)cc2OC)n1 (10 µM),114
8,CCCN(CCC)CCc1cccc2c1CC(=O)N2 [ropinirole] (10 µM),112
9,CC(C)c1cccc2c(-c3ccccc3)cc(-c3ccc(-c4ccc(C(=O)O)cc4)[nH]3)nc12 (10 µM),87.5
10,O=C(O)c1cc(O)c2c(c1)[C@H]([C@H]1c3cc(C(=O)O)cc(O)c3C(=O)c3c(O[C@@H]4O[C@H](CO)[C@@H](O)[C@H](O)[C@H]4O)cccc31)c1cccc(O[C@@H]3O[C@H](CO)[C@@H](O)[C@H](O)[C@H]3O)c1C2=O [sennoside-A] (10 µM),113
11,Cn1cc(CCn2cnc(-c3cnn(C)c3)c2-c2ccc(C#N)cc2)cn1 (10 µM),97
12,Cc1ccc(NC2=NCCN2)c(Cl)c1 [tolonidine] (10 µM),98.5
13,Oc1ccc(-c2c(-c3ccccc3)nn3c(C(F)(F)F)cc(C(F)(F)F)nc23)cc1 (10 µM),104
14,O=C(NOCCO)c1cc(CN2OCCCC2=O)c(F)c(F)c1Nc1ccc(I)cc1F (0.833333 µM),96.5
15,CC1(C)OC2(C)C(O)CC1CC2O (centres undefined) [epomediol] (10 µM),100
16,COc1ccc2cc(CCC(C)=O)ccc2c1 [nabumetone] (10 µM),118
17,COc1ccc(/C=C/C(=O)O)cc1 [trans-4-methoxycinnamic-acid] (10 µM),106
18,CCOC(=O)/C=C(C)/C=C/C=C(C)/C=C/c1c(C)cc(OC)c(C)c1C [etretinate] (10 µM),92.5
19,Cc1cc(NC(=O)C(c2ccccc2)N2CCCc3ccccc32)no1 (centres undefined) (10 µM),92
20,CN(C(=O)CCCOc1ccc2[nH]c(=O)ccc2c1)C1CCCCC1 [cilostamide] (10 µM),103

row,Structure (SMILES),SARS-CoV-2 infection rate [%]
1,O=C(O)c1cccnc1C(=O)O [quinolinic-acid] (10 µM),108
2,CN1CCN(c2ccc(-c3cccc(CN4CCOCC4)c3)cc2NC(=O)c2c[nH]c(=O)cc2C(F)(F)F)CC1 (10 µM),115
3,COc1ccccc1OCCNCC(O)COc1cccc2[nH]c3ccccc3c12 (centres undefined) [carvedilol] (10 µM),97.5
4,COCCCOc1ccnc(C[S+]([O-])c2nc3ccccc3[nH]2)c1C (centres undefined) [rabeprazole] (10 µM),106
5,CC1(C)C(=O)NC2=C1C(=O)C(=O)c1ccccc12 (0.833333 µM),114
6,Cc1ccc(-c2csc3ncnc(SCCC(=O)O)c23)cc1 (10 µM),103
7,NC(=O)c1cnc2[nH]ccc2c1N[C@@H]1[C@@H]2CC3C[C@H]1C[C@@](O)(C3)C2 (10 µM),106
8,COc1cc(NC(=O)Nc2cccc(CNC(=O)O[C@H]3CCOC3)c2)ccc1-c1cnco1 [merimepodib] (10 µM),62.5
9,O=C([O-])c1ccccn1.O=C([O-])c1ccccn1.O=C([O-])c1ccccn1.[Cr+3] [chromium-picolinate] (10 µM),112
10,CC(=O)Oc1ccccc1C(=O)Oc1cccc(CO[N+](=O)[O-])c1 (10 µM),101
11,OC[C@H]1O[C@@H](O[C@@H]2[C@H](O)[C@@H](O)[C@H](O[C@H]3[C@H](O)[C@@H](O)C(O)O[C@@H]3CO)O[C@@H]2CO)[C@H](O)[C@@H](O)[C@H]1O (some centres undefined) [4-galactosyllactose] (10 µM),114
12,NC(=O)c1ccc(-c2nc(-c3ccccn3)c(-c3ccc4c(c3)OCO4)[nH]2)cc1 (10 µM),109
13,"CC1(C)[C@H]2CC[C@]1(C)[C@@H](O)[C@H]2O [cis-exo-camphanediol-2,3] (10 µM)",106
14,O=C1COc2c(CCNCCN(C(=O)CCNCCc3ccc(Cl)c(Cl)c3)C3CCCCC3)ccc(O)c2N1 (10 µM),100
15,CCCCC(F)(F)[C@@]1(O)CC[C@H]2[C@@H](CC(=O)[C@@H]2CCCCCCC(=O)O)O1 [lubiprostone] (10 µM),107
16,CC1(C)[C@@H](O)CC[C@]2(C)[C@H]3C(=O)C=C4[C@@H]5C[C@@](C)(C(=O)O)CC[C@]5(C)CC[C@@]4(C)[C@]3(C)CC[C@@H]12 [enoxolone] (10 µM),110
17,CCc1nc(C)ccc1O [emoxipin] (10 µM),99.5
18,O=C(O)c1ccc2[nH]cc(CCCCN3CC=C(c4ccccc4)CC3)c2c1 [carmoxirole] (10 µM),96.5
19,C=C1/C(=C\C=C2/CCC[C@]3(C)[C@@H]([C@H](C)OCCC(C)(C)O)CC[C@@H]23)C[C@@H](O)C[C@@H]1O [maxacalcitol] (10 µM),122
